Results: PubChem BioAssay (NCI)
Compounds without any hit were thinned out: in the full panel of roughly 83,000, 20% have a hit.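 Compound tested at a single concentration for 48 hours in 96-well plates; a percent growth value below 10 was scored as active.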 A number with no mark means an inactive call. Calls of active or inactive are those of the source.

How the values were obtained:
Test in all cases: NCI-60 one-dose screen, 48 h (100 = growth as untreated, 0 = no growth, -100 = all killed)
SR leukemia = conditions: 10 µM unless noted
RPMI-8226 leukemia = conditions: 10 µM unless noted
OVCAR-8 ovarian = conditions: 10 µM unless noted
OVCAR-5 ovarian = conditions: 10 µM unless noted
OVCAR-4 ovarian = conditions: 10 µM unless noted
SK-OV-3 ovarian = conditions: 10 µM unless noted
IGROV1 ovarian = conditions: 10 µM unless noted
OVCAR-3 ovarian = conditions: 10 µM unless noted
HS 578T breast = conditions: 10 µM
NCI/ADR-RES ovarian = conditions: 10 µM unless noted
T-47D breast = conditions: 10 µM unless noted
BT-549 breast = conditions: 10 µM unless noted
MDA-MB-435 melanoma = conditions: 10 µM unless noted
SW-620 colon = conditions: 10 µM unless noted
MCF7 breast = conditions: 10 µM unless noted
HCT-116 colon = conditions: 10 µM unless noted
HCC-2998 colon = conditions: 10 µM
KM12 colon = conditions: 10 µM unless noted

| Compound | growth (SR leukemia) | growth (RPMI-8226 leukemia) | growth (OVCAR-8 ovarian) | growth (OVCAR-5 ovarian) | growth (OVCAR-4 ovarian) | growth (SK-OV-3 ovarian) | growth (IGROV1 ovarian) | growth (OVCAR-3 ovarian) | growth (HS 578T breast) | growth (NCI/ADR-RES ovarian) | growth (T-47D breast) | growth (BT-549 breast) | growth (MDA-MB-435 melanoma) | growth (SW-620 colon) | growth (MCF7 breast) | growth (HCT-116 colon) | growth (HCC-2998 colon) | growth (KM12 colon) |
| --- | --- | --- | --- | --- | --- | --- | --- | --- | --- | --- | --- | --- | --- | --- | --- | --- | --- | --- |
| CCN(CC)C(=O)C[N+](C)(C)CCOC(c1ccccc1)c1ccccc1 | 108% | 114% | 110% | 100% | 89.5% | 107% | 102% | 103% | 112% | 99.1% | 105% | 99.3% | 93.2% | 111% | 93.4% | 99.4% | 93% | 102% |
| CSc1nc2ncncc2[nH]1 | 95.2% | 201% | 104% | 93.9% | 102% | 113% | 76.1% | 109% | 74.8% | 106% | 93.8% | 110% | 91.9% | 106% | 94.4% | 84.8% | 108% | 116% |
| COc1c(C(NC(=O)c2ccccc2)c2sccc2C)cc(Cl)c2cccnc12 (stereo unspecified) | 90% | 89.1% | 96.8% | 96.6% | 112% | 89.3% | 106% | 117% | 98.6% | 98.2% | 90.8% | 97.1% | 108% | 100% | 100% | 84.1% | 112% | 104% |
| CC(C)=CCc1cc2c(cc1O)C1=C(C(=O)C3=C(NCCS3(=O)=O)C1=O)C(C=C(C)C)O2 (stereo unspecified) | 6.83% (active) | 43.3% | 13.4% | 154% | 32.9% | 69.3% | 1.26% (active) | -0.915% (active) | 73.5% | 86.6% | 10.1% | 40.3% | -62.3% (active) | 6.34% (active) | -43.2% (active) | -21.2% (active) | 32.4% | 54.5% |
| Cc1cc(NCC(=O)Nc2ccc(-c3nc4ccccc4s3)cc2)no1 | 69.9% | 98.4% | 96.4% | 119% | 111% | 120% | 88.5% | 99.3% | 101% | 103% | 80.3% | 94.7% | 104% | 113% | 35.9% | 90.7% | 99.2% | 102% |
| O=C1OCC2=C1C(c1cccc(F)c1)c1cc3c(cc1N2CCO)OCCO3 (stereo unspecified) | 12.3% | 22.1% | 24.4% | 30.8% | 45% | 27.1% | 26.3% | -13.9% (active) | 31.4% | 6.36% (active) | 46.8% | 43.6% | -40.7% (active) | 26.8% | 15.6% | 11.2% | 8.09% (active) | 14% |
| CCCCN1CCCC[C@@H]1C(=O)N[C@H](C(=O)N(C)[C@H](CCc1nc(C(=O)N[C@@H](Cc2ccccc2)C[C@H](C)C(=O)OC)cs1)C(C)C)C(C)C | 7.34% (active) | 7.01% (active) | 82.6% | 95.1% | 61.3% | 75.4% | 50.3% | 65.2% | 90% | 65.4% | 45.3% | 52.3% | -6.94% (active) | 85.3% | 35.6% | 41.5% | 67.6% | 47.7% |
| CSc1nc2ncnc(SC)c2[nH]1 | 90.3% | 106% | 103% | 102% | 101% | 79.3% | 114% | 115% | 105% | 108% | 105% | 93.3% | 100% | 109% | 93.1% | 81.4% | 113% | 106% |
| C=C1C(=O)O[C@H]2[C@H]1CC/C(CNC(=O)c1cc3cc(OC)ccc3[nH]1)=C\CC[C@@]1(C)O[C@@H]21 | -0.374% (active) | -38.4% (active) | -16.4% (active) | -20.4% (active) | -3.23% (active) | 59.3% | -19.8% (active) | -90.7% (active) | -1.38% (active) | 54.3% | -46.3% (active) | -68.1% (active) | -48.1% (active) | -72.3% (active) | -29.6% (active) | -81.3% (active) | -90.3% (active) | 25.4% |
| OCCNC(=S)Nc1ccc(-c2nc(N3C[C@H]4CC[C@@H](C3)O4)c3cccn3n2)cc1 | 11.1% | 5.44% (active) | -7.06% (active) | -4.85% (active) | -7.17% (active) | -33.7% (active) | -19.9% (active) | -4.31% (active) | -28.6% (active) | 3.87% (active) | -22.5% (active) | -8.04% (active) | 0.28% (active) | 11.6% | 9.19% (active) | 22.6% | 20.8% | 12% |
| Cc1cc2c3c(cccc3c1)C(=O)c1ccccc1-2 | 96.6% | 109% | 107% | 100% | 94.8% | 107% | 90.5% | 90.2% | 99.6% | 77.9% | 92.1% | 95.3% | 103% | 94.7% | 82% | 96.1% | 98.2% | 93.3% |
| O=C(CNc1nc(-c2ccc(Cl)cc2)cs1)Nc1ccc(-c2nc3ccccc3s2)cc1 | 89.7% | 87.4% | 98% | 90.4% | 70.5% | 95% | 59.1% | 94% | 91.3% | 94.2% | 56.1% | 107% | 104% | 99.9% | 29.9% | 95.5% | 97.5% | 99% |
| CC/C=C\C[C@H]1C/C=C2/C(=O)C=C[C@@H]2C/C=C\CCCC(=O)O1 | 0.487% (active) | -19.1% (active) | 10% (active) | 21.7% | 10.6% | 60.2% | -26.7% (active) | -47.3% (active) | 36.4% | -1.72% (active) | 39.7% | -20.4% (active) | -45.5% (active) | -51% (active) | -1.97% (active) | -67.5% (active) | -79.4% (active) | -68.7% (active) |
| Cc1cc2c(-c3nc4ccccn4c3NC34CC5CC(CC(C5)C3)C4)c(O)c(O)cc2c(O)c1-c1c(C)cc2c(-c3nc4ccccn4c3NC34CC5CC(CC(C5)C3)C4)c(O)c(O)cc2c1O | 13.1% | 24.4% | 12.3% | 29.3% | 21.4% | -11.1% (active) | 21.3% | 27.6% | 21.8% | 9.01% (active) | -0.388% (active) | 9.45% (active) | 16.5% | 23.5% | 12.3% | 12% | 31% | 19.8% |
| COc1ccc2nc3cc(Cl)ccc3c(Nc3ccc(N(C)C)cc3)c2c1 | 1.55% (active) | 27.2% | 90.5% | 110% | 88.7% | 85.7% | 97% | 95.9% | 109% | 87.1% | 86.3% | 72.1% | 99.9% | 95.1% | 83.5% | 96.9% | 91.9% | 83.1% |
| COC(=O)CC[C@@H](C)[C@H]1CC[C@H]2C3CC[C@@H]4C[C@@H]5CC[C@]4(C)[C@@]3(O5)[C@H](Br)[C@@H](Br)[C@]12C (stereo partly specified) | 82.6% | 88.5% | 97.8% | 102% | 85.5% | 80.2% | 103% | 101% | 112% | 103% | 73.7% | 102% | 93.8% | 102% | 87.7% | 74.2% | 94.8% | 99.8% |
| CCCc1cc2cc(-n3nc(C)c4c3CC(C)(C)CC4=O)cc(NC3CCC(O)CC3)c2c(=O)[nH]1 (stereo unspecified) | 23.8% | 15.2% | 33% | 50.5% | 64.7% | 6.8% (active) | 36.9% | 23.2% | 47.4% | 45.5% | 38.2% | 29.2% | 20.8% | 24.9% | 25.4% | 11.3% | 24.7% | 4.71% (active) |
